Experimental data reported in the supplement of paper PMC11732987, “Enantioselective OTUD7B fragment discovery through chemoproteomics screening and high-throughput optimisation” (Communications Chemistry, 2025).

How the values were obtained:
Experiment in all cases: log2 ratio of Biotin-Ahx-Ub-VS probe labelling (fragment/DMSO); higher = less target engagement (more negative = stronger competition), active = hit call of the paper (q ≤ 0.05, log2 ratio ≤ -1)
Conditions in all cases: compound concentration: 200 uM; treatment time: 3 h
[1] = molecular target: T1, ALG13 (UniProt Q9NP73)
T1 sequence (whole entry): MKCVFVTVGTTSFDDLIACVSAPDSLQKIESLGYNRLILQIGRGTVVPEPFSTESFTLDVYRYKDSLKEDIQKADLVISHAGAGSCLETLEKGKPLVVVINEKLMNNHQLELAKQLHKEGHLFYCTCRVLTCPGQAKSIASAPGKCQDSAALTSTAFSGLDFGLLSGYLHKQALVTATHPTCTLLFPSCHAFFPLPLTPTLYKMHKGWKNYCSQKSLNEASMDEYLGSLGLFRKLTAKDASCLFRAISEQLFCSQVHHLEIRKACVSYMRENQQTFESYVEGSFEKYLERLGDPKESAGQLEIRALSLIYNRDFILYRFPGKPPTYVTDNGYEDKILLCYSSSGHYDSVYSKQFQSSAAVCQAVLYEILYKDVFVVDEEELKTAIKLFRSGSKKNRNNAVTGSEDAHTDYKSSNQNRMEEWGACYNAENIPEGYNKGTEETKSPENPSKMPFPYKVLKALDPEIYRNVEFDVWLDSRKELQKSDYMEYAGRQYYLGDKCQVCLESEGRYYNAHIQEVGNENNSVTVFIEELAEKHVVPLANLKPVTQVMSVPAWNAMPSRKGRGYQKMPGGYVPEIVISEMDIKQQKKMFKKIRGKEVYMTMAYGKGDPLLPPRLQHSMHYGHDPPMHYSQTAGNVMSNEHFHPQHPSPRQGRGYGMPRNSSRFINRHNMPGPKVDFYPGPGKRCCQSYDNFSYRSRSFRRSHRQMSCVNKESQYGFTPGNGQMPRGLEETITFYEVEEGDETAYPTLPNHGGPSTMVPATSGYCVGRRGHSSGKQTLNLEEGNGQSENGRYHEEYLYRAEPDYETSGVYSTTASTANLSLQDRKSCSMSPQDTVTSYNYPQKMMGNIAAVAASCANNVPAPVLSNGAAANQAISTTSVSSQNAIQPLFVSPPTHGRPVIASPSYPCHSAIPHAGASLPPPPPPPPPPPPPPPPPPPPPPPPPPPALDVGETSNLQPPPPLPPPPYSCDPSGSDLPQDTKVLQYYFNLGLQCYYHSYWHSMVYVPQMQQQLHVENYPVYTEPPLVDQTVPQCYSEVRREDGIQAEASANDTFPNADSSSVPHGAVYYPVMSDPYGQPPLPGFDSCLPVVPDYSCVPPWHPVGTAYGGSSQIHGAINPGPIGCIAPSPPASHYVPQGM
Summary of the method: (§1)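 Using Biotin-Ahx-Ub-VS at 0.5 µM final for 1 h, DUBs were labelled in HEK293T lysate (495 µg per sample) that had first been treated in triplicate with fragment at 200 µM or vehicle for 3 h. NeutrAvidin enrichment, LysC and trypsin digestion and diaPASEF LC-MS/MS followed. Spectronaut label-free quantities were global-median-normalised. Values are average log2 fragment/vehicle ratios by unpaired t-test, using proteins with ≥2 unique peptides.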

[2] = molecular target: ATXN3 (UniProt P54252)
Summary of the method: as §1

[3] = molecular target: T2, BAP1 (UniProt Q92560)
T2 sequence (whole entry): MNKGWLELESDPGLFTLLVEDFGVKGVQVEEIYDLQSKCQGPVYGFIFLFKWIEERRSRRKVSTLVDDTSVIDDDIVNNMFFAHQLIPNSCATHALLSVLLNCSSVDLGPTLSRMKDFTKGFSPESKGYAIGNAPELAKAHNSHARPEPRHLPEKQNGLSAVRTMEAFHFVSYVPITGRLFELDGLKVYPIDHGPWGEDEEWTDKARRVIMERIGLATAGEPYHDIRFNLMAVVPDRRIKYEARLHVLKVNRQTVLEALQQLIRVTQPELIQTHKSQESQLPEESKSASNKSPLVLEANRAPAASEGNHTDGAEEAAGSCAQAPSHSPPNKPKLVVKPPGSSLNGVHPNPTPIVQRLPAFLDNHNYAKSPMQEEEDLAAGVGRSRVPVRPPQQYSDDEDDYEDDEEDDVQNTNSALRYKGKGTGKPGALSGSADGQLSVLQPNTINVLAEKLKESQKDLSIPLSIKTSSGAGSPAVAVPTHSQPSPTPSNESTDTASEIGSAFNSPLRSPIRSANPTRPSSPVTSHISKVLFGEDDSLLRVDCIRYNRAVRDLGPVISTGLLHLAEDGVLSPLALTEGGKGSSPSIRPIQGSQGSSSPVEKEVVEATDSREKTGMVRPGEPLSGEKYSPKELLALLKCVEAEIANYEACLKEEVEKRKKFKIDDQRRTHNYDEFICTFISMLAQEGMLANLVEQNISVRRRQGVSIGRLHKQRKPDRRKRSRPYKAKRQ
Summary of the method: as §1

[4] = molecular target: EIF3F (UniProt O00303)
Summary of the method: as §1

[5] = molecular target: EIF3H (UniProt O15372)
Summary of the method: as §1

[6] = molecular target: T3, FAM105A (UniProt Q9NUU6)
T3 sequence (whole entry): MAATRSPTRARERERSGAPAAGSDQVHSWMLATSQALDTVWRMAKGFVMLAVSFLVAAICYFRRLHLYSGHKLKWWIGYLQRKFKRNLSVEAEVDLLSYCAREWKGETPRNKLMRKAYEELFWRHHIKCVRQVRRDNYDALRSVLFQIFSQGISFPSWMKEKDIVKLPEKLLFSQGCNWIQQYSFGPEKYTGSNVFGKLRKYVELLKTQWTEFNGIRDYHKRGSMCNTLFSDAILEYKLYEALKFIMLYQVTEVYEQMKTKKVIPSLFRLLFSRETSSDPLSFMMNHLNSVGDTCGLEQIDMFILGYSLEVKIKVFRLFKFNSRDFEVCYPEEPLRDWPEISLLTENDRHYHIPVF
Summary of the method: as §1

[7] = molecular target: OTUB1 (UniProt Q96FW1)
Summary of the method: as §1

[8] = molecular target: T4, OTUD4 (UniProt Q01804)
T4 sequence (whole entry): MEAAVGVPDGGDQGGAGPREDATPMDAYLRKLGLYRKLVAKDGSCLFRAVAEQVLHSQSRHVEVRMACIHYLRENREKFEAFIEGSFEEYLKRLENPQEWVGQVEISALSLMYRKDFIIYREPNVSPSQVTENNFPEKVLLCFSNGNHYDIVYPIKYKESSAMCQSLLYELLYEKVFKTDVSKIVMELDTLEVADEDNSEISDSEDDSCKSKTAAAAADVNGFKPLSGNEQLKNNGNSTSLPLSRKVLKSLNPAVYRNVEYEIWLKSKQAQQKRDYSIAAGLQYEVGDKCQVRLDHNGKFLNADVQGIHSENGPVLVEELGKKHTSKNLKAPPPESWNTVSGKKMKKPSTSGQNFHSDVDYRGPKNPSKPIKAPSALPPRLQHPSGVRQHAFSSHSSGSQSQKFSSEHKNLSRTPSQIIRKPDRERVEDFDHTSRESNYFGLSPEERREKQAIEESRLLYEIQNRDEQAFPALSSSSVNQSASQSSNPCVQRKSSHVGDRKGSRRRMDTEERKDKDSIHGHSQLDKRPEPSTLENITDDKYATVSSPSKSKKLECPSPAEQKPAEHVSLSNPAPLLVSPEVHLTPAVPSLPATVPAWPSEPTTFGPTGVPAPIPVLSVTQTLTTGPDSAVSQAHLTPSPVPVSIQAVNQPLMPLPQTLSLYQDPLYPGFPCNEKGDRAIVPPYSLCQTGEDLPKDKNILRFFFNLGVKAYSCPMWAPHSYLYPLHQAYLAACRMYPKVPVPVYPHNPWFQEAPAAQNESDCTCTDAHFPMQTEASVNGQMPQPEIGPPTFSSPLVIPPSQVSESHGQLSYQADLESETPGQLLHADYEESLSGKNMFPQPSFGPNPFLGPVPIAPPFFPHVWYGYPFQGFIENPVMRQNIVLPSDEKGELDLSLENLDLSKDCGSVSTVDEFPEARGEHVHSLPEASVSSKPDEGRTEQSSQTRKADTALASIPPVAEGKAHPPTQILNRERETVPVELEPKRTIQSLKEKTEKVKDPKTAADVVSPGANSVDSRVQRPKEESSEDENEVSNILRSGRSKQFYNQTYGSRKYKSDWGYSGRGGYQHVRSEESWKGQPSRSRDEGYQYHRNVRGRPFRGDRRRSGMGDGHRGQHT
Summary of the method: as §1

[9] = molecular target: T5, OTUD5 (UniProt Q96G74)
T5 sequence (whole entry): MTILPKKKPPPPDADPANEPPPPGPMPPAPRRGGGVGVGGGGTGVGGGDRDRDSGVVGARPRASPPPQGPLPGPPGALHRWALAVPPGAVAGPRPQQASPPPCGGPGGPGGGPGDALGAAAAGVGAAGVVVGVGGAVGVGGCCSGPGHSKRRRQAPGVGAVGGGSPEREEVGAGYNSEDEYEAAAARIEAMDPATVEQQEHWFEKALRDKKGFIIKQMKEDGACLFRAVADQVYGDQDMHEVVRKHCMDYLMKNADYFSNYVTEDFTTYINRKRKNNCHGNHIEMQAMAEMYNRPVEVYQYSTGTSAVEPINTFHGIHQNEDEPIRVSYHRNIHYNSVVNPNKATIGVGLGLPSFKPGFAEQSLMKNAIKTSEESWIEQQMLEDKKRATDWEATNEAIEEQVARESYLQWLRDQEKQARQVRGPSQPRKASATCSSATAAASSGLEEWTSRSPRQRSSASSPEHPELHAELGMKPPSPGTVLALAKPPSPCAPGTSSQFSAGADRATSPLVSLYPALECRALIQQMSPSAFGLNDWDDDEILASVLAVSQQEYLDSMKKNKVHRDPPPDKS
Summary of the method: as §1

Measured: log2 ratio of Biotin-Ahx-Ub-VS probe labelling

EIF3H, sequence (O15372 whole entry): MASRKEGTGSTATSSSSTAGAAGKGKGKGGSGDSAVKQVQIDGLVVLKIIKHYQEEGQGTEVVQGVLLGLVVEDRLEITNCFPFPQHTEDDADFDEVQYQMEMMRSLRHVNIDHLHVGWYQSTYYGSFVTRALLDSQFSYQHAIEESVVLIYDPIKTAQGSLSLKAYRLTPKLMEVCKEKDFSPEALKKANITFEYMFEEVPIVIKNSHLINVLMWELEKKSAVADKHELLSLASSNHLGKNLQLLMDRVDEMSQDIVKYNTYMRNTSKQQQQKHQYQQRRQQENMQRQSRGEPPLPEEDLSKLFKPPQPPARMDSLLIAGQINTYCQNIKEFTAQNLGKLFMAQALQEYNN
ATXN3, sequence (P54252 whole entry): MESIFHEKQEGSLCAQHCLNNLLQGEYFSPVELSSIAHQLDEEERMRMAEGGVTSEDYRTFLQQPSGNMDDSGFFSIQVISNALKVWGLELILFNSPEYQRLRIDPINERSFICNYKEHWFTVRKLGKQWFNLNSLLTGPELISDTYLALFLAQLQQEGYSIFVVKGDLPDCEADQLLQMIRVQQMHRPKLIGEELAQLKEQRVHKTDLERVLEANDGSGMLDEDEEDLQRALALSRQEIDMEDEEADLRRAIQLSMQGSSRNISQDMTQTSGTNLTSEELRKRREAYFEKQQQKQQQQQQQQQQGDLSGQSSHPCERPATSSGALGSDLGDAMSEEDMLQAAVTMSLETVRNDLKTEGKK
EIF3F, sequence (O00303 whole entry): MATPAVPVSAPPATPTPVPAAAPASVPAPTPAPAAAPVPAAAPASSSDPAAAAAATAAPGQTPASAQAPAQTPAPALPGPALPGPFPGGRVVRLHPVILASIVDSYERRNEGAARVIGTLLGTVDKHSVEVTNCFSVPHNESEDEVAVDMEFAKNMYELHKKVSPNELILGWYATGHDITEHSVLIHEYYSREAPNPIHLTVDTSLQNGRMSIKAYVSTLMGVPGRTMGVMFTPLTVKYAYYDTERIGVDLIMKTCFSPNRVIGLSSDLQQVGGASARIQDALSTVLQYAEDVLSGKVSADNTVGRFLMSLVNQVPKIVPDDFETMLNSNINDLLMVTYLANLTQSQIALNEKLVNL
OTUB1, sequence (Q96FW1 whole entry): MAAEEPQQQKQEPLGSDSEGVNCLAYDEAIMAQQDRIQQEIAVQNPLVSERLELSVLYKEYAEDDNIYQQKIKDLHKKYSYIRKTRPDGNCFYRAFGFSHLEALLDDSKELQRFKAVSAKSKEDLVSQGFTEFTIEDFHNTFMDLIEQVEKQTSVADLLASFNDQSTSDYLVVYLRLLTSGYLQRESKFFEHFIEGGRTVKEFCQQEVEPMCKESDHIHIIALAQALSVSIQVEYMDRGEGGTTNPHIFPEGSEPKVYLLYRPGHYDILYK

O=C(CCl)N1CCC(C(O)c2ccc(F)cc2)CC1 (centres undefined)
inactive: [1] 0.00454 | [2] -0.475 | [3] -0.334 | [4] -0.0081 | [5] 0.17 | [6] -0.0782 | [7] -0.215 | [8] -0.0305 | [9] -0.189
